According to PubChem BioAssay:
Active and inactive are the calls of the source. Unless noted, how the calls were made is not given here.

Legend:
[1] = compounds binding Alexa647 anti-His antibody – biochemical, small-molecule microarray, 635 nm fluorescence, artefact control for SMM control protein annotation, primary screen (AID 1128); settings: higher = more signal;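 further: score merges feature fluorescence with signal-to-noise for each printed compound spot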
[2] = tested on: Human papillomavirus type 1a E7 protein (residues 1-88); test: HPV1a E7 small-molecule binders, primary screen, biochemical, small-molecule microarray, residues 1-88, 635 nm (AID 1129); settings: small-molecule microarray binding, fluorescence 635 nm; higher = more signal
[3] = target: Focal adhesion kinase 1 (Homo sapiens) (UniProt Q05397); test: PTK2 protein binding on printed compound slides – biochemical, small-molecule microarray, 635/667 nm fluorescence, BSA, DTT, primary screen (AID 1130); settings: 635 nm fluorescence, higher = more signal;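 further: composite of spot emission at 667 nm and signal to noise over triplicate slides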
Chain of Focal adhesion kinase 1 (Homo sapiens) (Q05397 whole entry, looked up): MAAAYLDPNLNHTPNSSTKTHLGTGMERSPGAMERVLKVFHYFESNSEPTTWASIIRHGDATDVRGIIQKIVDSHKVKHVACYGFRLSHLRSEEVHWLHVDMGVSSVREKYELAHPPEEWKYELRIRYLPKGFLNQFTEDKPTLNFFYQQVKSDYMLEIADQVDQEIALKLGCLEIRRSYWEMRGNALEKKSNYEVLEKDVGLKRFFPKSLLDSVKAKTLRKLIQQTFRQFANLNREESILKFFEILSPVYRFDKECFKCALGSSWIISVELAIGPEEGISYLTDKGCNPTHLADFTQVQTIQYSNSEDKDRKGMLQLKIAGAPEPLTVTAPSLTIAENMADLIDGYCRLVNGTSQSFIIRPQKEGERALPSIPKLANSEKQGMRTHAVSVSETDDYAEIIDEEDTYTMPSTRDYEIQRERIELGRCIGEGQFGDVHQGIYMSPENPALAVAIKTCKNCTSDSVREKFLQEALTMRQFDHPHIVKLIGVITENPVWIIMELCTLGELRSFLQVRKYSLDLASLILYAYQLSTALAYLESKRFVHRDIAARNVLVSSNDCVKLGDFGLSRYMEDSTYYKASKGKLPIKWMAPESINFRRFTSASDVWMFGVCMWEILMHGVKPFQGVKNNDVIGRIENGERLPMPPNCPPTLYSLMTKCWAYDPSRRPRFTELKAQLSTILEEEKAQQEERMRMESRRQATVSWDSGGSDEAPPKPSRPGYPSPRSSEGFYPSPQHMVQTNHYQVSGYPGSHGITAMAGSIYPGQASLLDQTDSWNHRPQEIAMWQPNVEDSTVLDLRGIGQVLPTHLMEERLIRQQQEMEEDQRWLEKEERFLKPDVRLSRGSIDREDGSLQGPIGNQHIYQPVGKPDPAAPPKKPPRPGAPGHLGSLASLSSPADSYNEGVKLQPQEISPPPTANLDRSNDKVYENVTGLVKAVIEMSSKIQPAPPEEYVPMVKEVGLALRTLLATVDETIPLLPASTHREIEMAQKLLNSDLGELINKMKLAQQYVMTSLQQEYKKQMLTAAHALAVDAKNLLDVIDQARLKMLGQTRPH

[4] = tested on: Fibrinogen (Alexa647-labelled); test: Alexa647-fibrinogen binding to printed small molecules – biochemical, small-molecule microarray, 635/667 nm fluorescence, artefact control for SMM control-protein annotation, profiling panel (AID 1131); settings: fibrinogen-A647 binding fluorescence, higher = more signal;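 further: z-score merges 667 nm fluorescence with per-spot signal-to-noise over triplicate slides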
[5] = target: Follistatin (Homo sapiens) (UniProt P19883); test: FST protein binding to printed compounds – biochemical, small-molecule microarray, 635/667 nm fluorescence, primary screen (AID 1132); settings: 635 nm fluorescence, higher = more signal
Chain of Follistatin (Homo sapiens) (P19883 whole entry, looked up): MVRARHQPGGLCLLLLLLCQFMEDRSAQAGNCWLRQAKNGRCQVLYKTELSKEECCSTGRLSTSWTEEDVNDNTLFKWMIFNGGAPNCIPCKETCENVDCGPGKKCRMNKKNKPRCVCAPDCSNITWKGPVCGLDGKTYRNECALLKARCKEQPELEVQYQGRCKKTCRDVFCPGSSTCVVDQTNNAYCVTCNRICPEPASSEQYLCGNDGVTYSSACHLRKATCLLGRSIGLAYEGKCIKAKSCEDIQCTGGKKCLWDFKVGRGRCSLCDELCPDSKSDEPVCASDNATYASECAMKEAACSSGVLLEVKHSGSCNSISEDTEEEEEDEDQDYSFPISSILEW

[6] = target: Fibroblast growth factor 2 (Homo sapiens) (UniProt P09038); test: basic fibroblast growth factor binding to printed compounds – biochemical, small-molecule microarray, 635/667 nm fluorescence, primary screen (AID 1133); settings: FGF2, fluorescence 635/667, higher = more signal
Chain of Fibroblast growth factor 2 (Homo sapiens) (P09038 whole entry, looked up): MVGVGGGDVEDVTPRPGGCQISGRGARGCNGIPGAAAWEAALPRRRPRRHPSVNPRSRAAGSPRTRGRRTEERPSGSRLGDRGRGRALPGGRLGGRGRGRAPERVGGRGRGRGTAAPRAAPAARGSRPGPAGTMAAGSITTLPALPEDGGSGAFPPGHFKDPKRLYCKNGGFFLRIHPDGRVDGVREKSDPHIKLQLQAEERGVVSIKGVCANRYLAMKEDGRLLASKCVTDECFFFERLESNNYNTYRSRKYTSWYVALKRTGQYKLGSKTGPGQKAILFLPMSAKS

[7] = JC-1 mitochondrial potential readout, lung cancer cells – cell-based, A549, JC-1 fluorescence, basal, 24 h, 100 nL, profiling panel (AID 1138); settings: higher = more signal;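 further: A549 lung adenocarcinoma cells under basal conditions with no added stimulus; test concentration not given here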
Lefty1 = Lefty1 protein binding to printed compounds – biochemical, small-molecule microarray, 635/667 nm fluorescence, primary screen (AID 1139); settings: fluorescence 635/667, higher = more signal
[8] = tested on: wheat germ agglutinin (Triticum aestivum), Alexa647-labelled; test: Alexa647-WGA lectin binding to printed small molecules – biochemical, small-molecule microarray, 635/667 nm fluorescence, artefact control for SMM control-protein annotation, profiling panel (AID 1140); settings: WGA-A647 binding, 635 nm fluorescence, higher = more signal;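 further: score merges 667 nm feature emission with signal to noise over triplicate slides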
[9] = target: Luciferin 4-monooxygenase (Photinus pyralis) (UniProt P08659); test: inhibition of purified Photinus pyralis luciferase – biochemical, luminescence, purified enzyme, 2006 set, primary screen (AID 1141); settings: purified firefly luciferase, SteadyGlo luminescence, 30 min; higher = more signal, called active from +8 up or from −8 down;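 further: cell-free assay with purified firefly luciferase at 100 ng per well in PBS; test concentration not given here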
Chain of Luciferin 4-monooxygenase (Photinus pyralis) (P08659 whole entry, looked up): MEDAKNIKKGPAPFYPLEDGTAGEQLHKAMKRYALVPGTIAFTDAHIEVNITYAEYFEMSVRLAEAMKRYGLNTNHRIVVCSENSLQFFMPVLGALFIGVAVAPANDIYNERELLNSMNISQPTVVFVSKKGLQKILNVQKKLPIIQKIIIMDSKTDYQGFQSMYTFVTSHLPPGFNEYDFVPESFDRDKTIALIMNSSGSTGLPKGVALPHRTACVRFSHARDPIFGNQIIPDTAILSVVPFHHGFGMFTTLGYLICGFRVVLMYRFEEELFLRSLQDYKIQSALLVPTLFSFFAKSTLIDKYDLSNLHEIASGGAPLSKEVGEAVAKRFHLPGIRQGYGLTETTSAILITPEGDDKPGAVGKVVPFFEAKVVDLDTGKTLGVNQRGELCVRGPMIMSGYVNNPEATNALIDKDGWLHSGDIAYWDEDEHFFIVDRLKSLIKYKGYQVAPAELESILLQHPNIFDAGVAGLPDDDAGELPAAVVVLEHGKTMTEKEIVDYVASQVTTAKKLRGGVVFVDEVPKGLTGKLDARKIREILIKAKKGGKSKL

[10] = tested on: Wnt5a (protein binding on small-molecule microarray); test: small molecules binding Wnt5a protein – biophysical, small-molecule microarray, 635/667 nm fluorescence, primary screen (AID 1142); settings: 635 nm fluorescence, higher = more signal;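 further: fluorescence read at 667 nm with signal to noise per printed feature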
[11] = ATP-based viability of Huh7 replicon cells – cell-based, CellTiter-Glo luminescence, basal, 48 h, cytotoxicity control for HCV replication inhibitor project, primary screen (AID 1143); settings: higher = more signal, called active from +8 up or from −8 down;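 further: Huh7 hepatoma cells carrying a hepatitis C replication reporter with no stimulus; test concentration not given here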
[12] = Pseudomonas biofilm growth suppression – PAO1 strain, BacTiter-Glo luminescence, LB-PBS, primary screen (AID 1144); settings: P. aeruginosa PAO1 biofilm, 12 h, higher = more signal
[13] = basal CRE-LacZ reporter activity in PC12 – cell-based, unstimulated, primary screen (AID 1145); settings: no forskolin, luminescence, 4.5 h, higher = more signal, called active from +8 up or from −8 down
[14] = forskolin-driven CRE-LacZ activity in PC12 – cell-based, CRE-LacZ reporter, forskolin-stimulated, primary screen (AID 1146); settings: luminescence, 4.5 h, higher = more signal, called active from +8 up or from −8 down;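 further: PC12 cells with 6xCRE LacZ reporter stimulated by forskolin 10 µM; beta-galactosidase reporter signal reflecting CREB driven transcription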
[15] = target: Streptavidin (Streptomyces avidinii) (UniProt P22629); test: compounds binding control protein streptavidin – biophysical, small-molecule microarray, 635/667 nm fluorescence, artefact control for SMM compound annotation, primary screen (AID 1147); settings: higher = more signal;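 further: signal reflects streptavidin binding to arrayed compounds as a control protein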
Chain of Streptavidin (Streptomyces avidinii) (P22629 whole entry, looked up): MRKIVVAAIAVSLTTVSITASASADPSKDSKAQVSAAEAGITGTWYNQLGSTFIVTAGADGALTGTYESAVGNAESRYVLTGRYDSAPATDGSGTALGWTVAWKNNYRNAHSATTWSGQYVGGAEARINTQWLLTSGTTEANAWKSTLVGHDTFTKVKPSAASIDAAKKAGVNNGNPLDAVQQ

[16] = probe aInhba binding on compound microarray – biochemical, small-molecule microarray, 635/667 nm fluorescence, primary screen (AID 1148); settings: higher = more signal;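 further: score merges 667nm spot fluorescence with signal-to-noise for antibody binding to printed compounds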
Torsin-1A (Homo sapiens) [17] = target: Torsin-1A (Homo sapiens) (UniProt O14656); test: TOR1A wild-type binding on microarray – cell lysate, small-molecule microarray, lysate, 635/667 nm, primary screen (AID 1149); settings: COS7 hTOR1A-WT lysate, 635 nm fluorescence, higher = more signal
Chain of Torsin-1A (Homo sapiens) (O14656 whole entry, looked up): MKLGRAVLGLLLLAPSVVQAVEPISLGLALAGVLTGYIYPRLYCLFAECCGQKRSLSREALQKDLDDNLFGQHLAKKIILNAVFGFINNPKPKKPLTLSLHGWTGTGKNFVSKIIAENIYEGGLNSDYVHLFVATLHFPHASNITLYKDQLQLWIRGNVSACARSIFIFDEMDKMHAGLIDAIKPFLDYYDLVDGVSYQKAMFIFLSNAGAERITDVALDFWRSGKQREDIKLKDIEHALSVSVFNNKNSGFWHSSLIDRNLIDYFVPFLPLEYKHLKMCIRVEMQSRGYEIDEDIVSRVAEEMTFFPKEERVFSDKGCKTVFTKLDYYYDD

Torsin-1A (Homo sapiens) [18] = target: Torsin-1A (Homo sapiens) (UniProt O14656); test: torsin A mutant lysate binding on microarrays – cell lysate, small-molecule microarray, COS7 lysate, 635/667 nm fluorescence, primary screen (AID 1150); settings: COS7 hTOR1A mutant lysate, 635 nm fluorescence, higher = more signal;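 further: score pools 667 nm emission and signal to noise measuring lysate protein binding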
[19] = tested on: Sonic hedgehog protein (Shh); test: Sonic hedgehog microarray binding compounds – biochemical, small-molecule microarray, 635/667 nm fluorescence, primary screen (AID 1151); settings: 635 nm fluorescence, higher = more signal;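 further: Shh protein binding to compounds spotted on small-molecule microarray slides; score combines spot fluorescence intensity with signal-to-noise across triplicate slides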

Compound	composite z-score [1]	composite z-score [2]	composite z-score [3]	composite z-score [4]	composite z-score [5]	composite z-score [6]	z-score [7]	composite z-score (Lefty1)	composite z-score [8]	z-score [9]	composite z-score [10]	z-score [11]	z-score [12]	z-score [13]	z-score [14]	composite z-score [15]	composite z-score [16]	composite z-score (Torsin-1A (Homo sapiens) [17])	composite z-score (Torsin-1A (Homo sapiens) [18])	composite z-score [19]
O=C(O)[C@H]1C[C@H]2C(=O)N[C@@H](Cc3ccccc3)C(=O)N2[C@H]1c1cccc(OCCO)c1	1.7	-0.0006	-0.167	0.472	1.43	1.44	0.706	1.33	0.568	-0.832 (inactive)	0.223	-0.6 (inactive)	0.28 (inactive)	1.23 (inactive)	-0.178 (inactive)	0.105	0.0663	1.42	1.71	1.9
C=CCC(OC(C)=O)[C@@H]1[C@@H](N(Cc2cc3ccccc3o2)C(=O)c2ccc(-c3ccccc3)cc2)c2cc(OCCCO)ccc2N1C(=O)Cc1ccc(OC)cc1 (stereo not given in full)	-0.289	-0.27	-0.19	0.457	0.453	0.245	0.64	0.16	0.307	-0.189 (inactive)	-0.138	0.0567 (inactive)	0.263 (inactive)	1.09 (inactive)	0.289 (inactive)	-0.0182	-0.0736	-0.592	-0.324	0.366
C=C[C@@H](C)[C@H](O)c1ccc(OCCO)cc1	0.0123	-0.535	-0.232	-1.82	-0.808	-0.994	0.41	-1.19	-0.858	-15.8 (active)	-0.872	-0.104 (inactive)	-0.307 (inactive)	0.166 (inactive)	-0.049 (inactive)	-1.83	-0.263	-3.14	-1.86	-0.509
[N-]=[N+]=NCc1ccccc1C[C@@]1(C(=O)N2CCCCC2)N=C(c2ccc(OCCCO)cc2)O[C@@H]1c1ccccc1CN=[N+]=[N-]	-0.174	1.18	0.457	1.02	0.913	0.74	0.342	-0.611	1.28	-0.57 (inactive)	0.599	-4.29 (inactive)	0.87 (inactive)	-0.114 (inactive)	0.872 (inactive)	0.721	0.153	0.362	-0.0699	-0.306
CCOC(=O)C1=C[C@@H](C(C)(C)C)N(S(=O)(=O)c2ccc(C)cc2)[C@H]1c1cccc(Cl)c1	1.07	1.22	2.77	0.862	0.677	0.556	2.42	1.26	1.01	1.24 (inactive)	0.37	-4.84 (inactive)	1.52 (inactive)	0.0798 (inactive)	-0.651 (inactive)	1.37	0.18	0.224	0.695	0.163
C=CCC(OC(C)=O)[C@@H]1[C@@H](N(Cc2cccc3ccccc23)C(=O)c2ccc(-c3ccccc3)cc2)c2cc(OCCCO)ccc2N1C(=O)c1ccc(-c2ccccc2)cc1 (stereo not given in full)	-0.811	0.488	-0.132	-0.123	0.353	-0.0952	0.758	0.0683	0.204	-0.0873 (inactive)	0.09	0.457 (inactive)	-0.1 (inactive)	0.367 (inactive)	0.859 (inactive)	0.361	0.114	0.162	0.0809	0.286
COC(=O)C1=CC(CCCO)=CC(c2ccc(CN3CCCC3)cc2)N(Cc2cc3c(cc2Br)OCO3)C=C1C(=O)OC (stereo not given)	0.676	1.22	0.473	1.02	1.2	0.918	0.0526	0.514	1	0.197 (inactive)	0.804	-0.0928 (inactive)	-0.44 (inactive)	0.0118 (inactive)	-0.602 (inactive)	1.98	0.36	0.0851	2.59	-0.249
COc1cc(NN2C(C(O)C3CCCCC3)C=CC3C(=O)N(c4ccccc4)C(=O)C32)cc(OC)c1OC (stereo not given)	1.96	1.26	0.724	0.964	0.459	-0.776	-0.0727	-0.175	1.23	-0.45 (inactive)	0.316	-2.88 (inactive)	-0.408 (inactive)	0.436 (inactive)	-0.0678 (inactive)	0.775	0.121	-0.224	0.335	-0.686
